The campaign covered roughly 350,000 compounds. About 31,000 (8.9%) were called active. Another 15% or so got no clear call; they are omitted. Calls follow the shape of the dose curve; as a rule, active = well fitted inhibition curve with a large enough effect; inconclusive = small, poorly fitted or top-dose-only effect; inactive = no such curve, though single readings can be large or run the other way. Many of the other results were omitted from the sample, so actives are more common in it than they were.
% is scaled to controls: 0 for no effect and ±100 for the full control effect; potency is read from the fitted curve at half-maximal effect.

Sequence of Histone-lysine N-methyltransferase EHMT2 (Homo sapiens) (Q96KQ7 913-1193 limits assumed): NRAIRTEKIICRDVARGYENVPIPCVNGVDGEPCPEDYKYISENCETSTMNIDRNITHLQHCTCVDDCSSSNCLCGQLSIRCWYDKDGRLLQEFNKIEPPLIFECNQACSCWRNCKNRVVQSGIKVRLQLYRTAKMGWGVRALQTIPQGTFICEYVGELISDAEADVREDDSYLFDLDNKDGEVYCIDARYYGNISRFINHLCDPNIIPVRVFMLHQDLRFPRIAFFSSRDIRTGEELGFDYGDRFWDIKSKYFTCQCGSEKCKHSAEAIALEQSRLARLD

This test concerns the target Histone-lysine N-methyltransferase EHMT2 (Homo sapiens) (UniProt Q96KQ7). The test can be described thus: qHTS Assay for Inhibitors of Histone Lysine Methyltransferase G9a. Also: nearly all actives have a fitted effect of over 75% in size. The following applies: G9a H3K9 monomethylation, AlphaScreen, 2 h; series mostly up to 59 µM; activity, negative = inhibition: at the top concentration. The method, boiled down: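 Enzyme 20 nM + cpd, 15 min RT; add b-H3K9 pep 500 nM / SAM 20 uM; 2 h RT; anti-H3K9me1 Ab 0.5 ug/mL + SA donor / anti-rabbit acceptor beads 20 ug/mL each, 10 min; AlphaScreen read.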
On the technique in general: Quantitative high-throughput screening tests each substance at several concentrations.
For the molecule `Cc1cc(C)cc(NS(=O)(=O)c2ccc(-c3cc(C)no3)s2)c1`, the “activity, negative = inhibition” value was -5.96% (inactive). The same measure, in the same setting: the figure for `O=C(Nc1ncccc1O)c1ccc(S(=O)(=O)N2CCCC2)cc1` is 6.98% [at 12.7 µM] (inactive). In the case of `CC(C)c1ccc(NC(=S)NNc2ccc(Cl)c(C(=O)O)c2)cc1`, the Potency was 10 µM (active). Consider `Cc1ccc(CNC(=O)CCC(=O)N2Cc3ccccc3Oc3ncccc32)cc1`, for which the “activity, negative = inhibition” value is -18.3% (inactive). Consider `CN(C(=O)COC(=O)CCCc1c[nH]c2ccccc12)c1c(N)n(Cc2ccccc2)c(=O)[nH]c1=O`, for which the “activity, negative = inhibition” value is 16.6% (inactive). Same read-out and setting: the figure for `CCOc1ccc(CN2CCN(Cc3ccon3)CC2CCO)cc1` (stereo not drawn) is -37.7% [at 102 µM] (inactive). On to `CCc1ccc2ncc(C(=O)c3ccccc3)c(N3CCOCC3)c2c1`, for which the Potency was 56.2 µM (active). `COC(=O)c1c(NC(=O)c2cccs2)sc2c1CCCC2`: the “activity, negative = inhibition” value is -19.4% (inactive). `O=C1C=C(c2cc(C(F)(F)F)cc(C(F)(F)F)c2)C[C@@H](c2ccc3c(c2)OCO3)C1`: the “activity, negative = inhibition” value is 10.2% [at 0.501 µM] (inactive). Regarding `CCCC1CCC(=NNC(=S)NCCc2ccccc2)CC1` (stereo not drawn), the Potency was 14.1 µM (active). Take `Cc1ccc(NC(=O)C2CC(c3ccc(F)cc3)=NO2)cc1` (stereo not drawn): the “activity, negative = inhibition” value was -18.1% (inactive). Still for that read-out and setting: the value for `O=c1c2ccccc2c(-c2ccc(F)cc2)nn1-c1ccc(C(F)(F)F)cc1` was 28.6% (inactive). Still for that read-out and setting: the figure for `CC(=O)N1CCSc2ccc(S(=O)(=O)N3CCC(C)CC3)cc21` is 9.52% [at 102 µM] (inactive); for `O=C(Nc1ccc(S(=O)(=O)N2CCc3ccccc3C2)cc1)c1ccccc1` it is 46.5% [at 12.7 µM] (inactive).

With `CCOC(=O)C1=C(COC(=O)[C@H](C)NS(=O)(=O)c2ccccc2F)NC(=O)NC1C` (stereo partly drawn), the activity, negative = inhibition was 20.6% [at 2.33 µM] (inactive). With `O=C(CSCc1c(Cl)cccc1Cl)NN1C(=O)c2ccccc2C1=O`, the activity, negative = inhibition was -11.1% [at 2.33 µM] (inactive). On to `COc1ccc(NS(=O)(=O)c2ccc(F)cc2F)cn1`, for which the “activity, negative = inhibition” value was 9.65% [at 102 µM] (inactive). Same read-out and setting: the figure for `Cc1ccccc1Nc1nc(N)nc(CN2CCN(c3ccccn3)CC2)n1` is -45.5% [at 12.7 µM] (inactive); for `CCOC(=O)C(=O)Nc1nc(-c2ccccc2)c(CC)s1` it is 8.29% [at 102 µM] (inactive). On to `O=C(COC(=O)c1cccc(Cl)c1)Nc1ccc2[nH]c(=O)[nH]c2c1`, for which the “activity, negative = inhibition” value is 10.7% [at 2.33 µM] (inactive). Still for that read-out and setting: the figure for `CCC(=O)c1cc(F)ccc1OCC(=O)Nc1ccc2c(c1)OCCO2` is -5.64% [at 12.7 µM] (inactive). For `COc1cc2c(cc1O)[C@H](Cc1ccc(Oc3cc(C[C@@H]4NCCc5cc(OC)c(O)cc54)ccc3O)cc1)NCC2`, the Potency was 12.6 µM (active). With `O=C(/C=C/c1c(F)cccc1Cl)Nc1nn[nH]n1`, the Potency is 39.8 µM (active). With `COC(=O)c1ccc(CSc2nncn2N)cc1`, the activity, negative = inhibition was -2.99% [at 102 µM] (inactive). As to `Cc1nccn1CC(=O)N/N=C/c1ccc(O)c(O)c1`, the Potency was 7.08 µM (active).

Consider `Cc1cc(C)cc(NC(=S)NCCCN2CCOCC2)c1`, for which the “activity, negative = inhibition” value was 18% (inactive).

Turning to `CCOCCCNC(=O)C(NC(=O)CNC(=O)c1ccccc1)c1ccc(C)cc1` (stereo not drawn), the “activity, negative = inhibition” value is 15.3% (inactive). On the same count and under the same terms, the figure for `Cc1ccccc1OCC(=O)NNC(=O)c1ccc(-n2cncn2)c([N+](=O)[O-])c1` is 21.2% [at 102 µM] (inactive). On the same count and under the same terms, the value for `CCN(CC)CCn1cnc2c1c(=O)[nH]c(=O)n2Cc1ccccc1` was 20.1% [at 2.33 µM] (inactive).

Consider `COc1cccc(OCC(O)CN2CCN(CCO)CC2)c1` (stereo not drawn), for which the “activity, negative = inhibition” value is 19.4% (inactive). Take `CC(OC(=O)CCCc1c[nH]c2ccccc12)C(=O)Nc1ccc(S(N)(=O)=O)cc1` (stereo not drawn): the “activity, negative = inhibition” value is 14.8% [at 0.501 µM] (inactive). Turning to `CCOC(=O)C1CCN(C(=O)C2CCCN(S(=O)(=O)c3ccc(OC)c(Cl)c3)C2)CC1` (stereo not drawn), the “activity, negative = inhibition” value was 2.19% [at 102 µM] (inactive). The same measure, in the same setting: the value for `O=C(CCSCc1ccccc1F)N1CCN(c2ccc(Cl)cc2)CC1` was -1.72% (inactive). `CCSc1nnc2c(n1)OC(c1ccc(OCC(=O)O)cc1)Nc1ccccc1-2` (stereo not drawn): the “activity, negative = inhibition” value is -45.6% (inactive). On the same count and under the same terms, the figure for `O=C(Nc1ccccc1)Nc1ccccc1C(=O)NCc1ccco1` is 0.665% [at 12.7 µM] (inactive).

With `C/C=C/C=N/NC(=O)c1ccncc1`, the “activity, negative = inhibition” value was 3.78% [at 12.7 µM] (inactive). Consider `CC1CCc2[nH]c3ccc(C(=O)N(C)CC(=O)Nc4cccc(F)c4)cc3c2C1` (stereo not drawn), for which the Potency is 44.7 µM (active).

With `Cc1ccc(C)c(OCCC(=O)Nc2cccc(S(=O)(=O)N3CCCC3)c2)c1`, the activity, negative = inhibition is 6.86% [at 0.501 µM] (inactive). Still for that read-out and setting: the value for `CSc1ccccc1-c1nnc(NC(=O)c2ccc3c(c2)OCCO3)o1` was 64.6% (inactive); that for `COc1ccc(-c2cc(-c3nc(-c4cc(OC)c(OC)c(OC)c4)no3)[nH]n2)c(OC)c1` was -1.81% (inactive). On the same count and under the same terms, the value for `O=C(CSc1nc2ccccc2[nH]1)N/N=C/C=C\c1ccccc1[N+](=O)[O-]` was -16.6% (inactive); that for `Cc1cc(N2CCN(c3cccc(C(F)(F)F)c3)CC2)n2nc(-c3ccccc3)nc2n1` was -4.4% (inactive); that for `O=C(NNC(=O)C1CCC1)c1ccccc1` was 24.7% [at 12.7 µM] (inactive). For the molecule `O=C(NC1CCCCC1)c1ccc2c(c1)N(Cc1ccc(Cl)cc1)C(=O)c1ccccc1S2=O` (stereo not drawn), the “activity, negative = inhibition” value was 4.83% (inactive). Same read-out and setting: the value for `CCOC(=O)c1c(NC(=O)CCC(=O)NCc2ccco2)sc2c1CCCC2` was 6.67% (inactive). With `CCOC(=O)c1c(S(=O)(=O)NCC(=O)Nc2ccc(Cl)c(C(F)(F)F)c2)c(C)n(C)c1C`, the “activity, negative = inhibition” value is -3.36% (inactive). Take `COc1ccc(-c2cc(C(=O)NCCCN3CCCC3=O)c3ccccc3n2)cc1OC`: the activity, negative = inhibition is 15% [at 2.33 µM] (inactive). The same measure, in the same setting: the value for `Cc1ccc(CN(C(=O)c2ccccc2[N+](=O)[O-])c2ccccn2)cc1` was -8.14% (inactive). Same read-out and setting: the figure for `Cc1cc2ccccc2n2c(SCC(=O)N3CCN(C(=O)c4ccco4)CC3)nnc12` is -25.7% [at 102 µM] (inactive). For `Cn1c(=O)[nH]c(=O)c2c1nc(N1CCN(C(c3ccccc3)c3ccccc3)CC1)n2CCO`, the “activity, negative = inhibition” value is -6.95% [at 102 µM] (inactive).

Regarding `COc1ccccc1C(=O)NC(CCSC)C(=O)N1CCN(C/C=C/c2ccccc2)CC1` (stereo not drawn), the Potency was 56.2 µM (active). For `CCOc1ccc(N2CC(C(=O)NCCN3C(=O)S/C(=C\c4cccnc4)C3=O)CC2=O)cc1` (stereo not drawn), the Potency was 39.8 µM (active). As for `NC(=O)c1ccsc1NC(=O)COC(=O)Cc1n[nH]c(=O)c2ccccc12`, the “activity, negative = inhibition” value is 1.16% [at 0.501 µM] (inactive). The same measure, in the same setting: the figure for `Cc1ccc(Cl)cc1NC(=O)CCC(=O)N1CC(C)Sc2ccccc21` (stereo not drawn) is -4.93% (inactive); for `Cn1c(=O)c2sccc2n(Cc2ccc(Br)cc2)c1=O` it is 4.98% [at 2.33 µM] (inactive); for `O=C(OCC(=O)N1CCc2ccccc21)c1ccc([N+](=O)[O-])cc1` it is -12.4% [at 2.33 µM] (inactive). For the molecule `O=C1/C(=C\Nc2ccccc2)CCN1c1ncccn1`, the Potency is 50.1 µM (active).

For `O=C(NCCCNCc1ccccc1)c1ccc(/C=N/O)nc1`, the Potency is 14.1 µM (active).

Consider `COc1ccc(NS(=O)(=O)c2ccc(NC(C)=O)cc2)cc1OC`, for which the “activity, negative = inhibition” value was -48.3% (inactive). With `COC(=O)C1=C(C(=O)OC)[C@@H]2N(C)c3ccccc3[C@@]23C[C@@H](C(=O)OC)N(C(C)=O)C3=N1`, the “activity, negative = inhibition” value is 16.1% (inactive).

In the case of `CCc1nnc(NC(=O)C2CC(=O)N(c3ccc4c(c3)OCCO4)C2)s1` (stereo not drawn), the Potency is 10 µM (active).

Turning to `O=C(Nc1cc(S(=O)(=O)N2CCOCC2)ccc1OCC(F)(F)F)c1ccc(N2CCCC2=O)cc1`, the “activity, negative = inhibition” value is -48.4% [at 102 µM] (inactive). Take `CCOc1ccccc1C(=O)NCc1ccco1`: the Potency is 44.7 µM (active).

The record behind these values is PubChem BioAssay AID504332 (National Center for Advancing Translational Sciences (NCATS), 2011).
